# From article PMC5540273 (PLoS ONE, 2017)
# Values joined by “and” are separate entries in the source; they are usually repeats but may differ in a detail not shown here. Equal values may be shown once. Read-outs that look alike come from different tables or passages of the source.
# Legend:
# AKT3 = conditions: concentration: 1 μM, replicates: in singlicate, n = 1
# ALK = conditions: concentration: 1 μM, replicates: in singlicate; n = 1
# AMPK-alpha1 = tested on: T1, AMPK-alpha1; conditions: concentration: 1 μM, replicates: in singlicate, n = 1
# T1 construct: gene PRKAA1
# AMPK-alpha2 = tested on: T2, AMPK-alpha2; conditions: concentration: 1 μM, replicates: in singlicate; n = 1
# T2 construct: gene PRKAA2
# ANKK1 = conditions: concentration: 1 μM, replicates: in singlicate, n = 1
# ARK5 = tested on: T3, ARK5; conditions: concentration: 1 μM, replicates: in singlicate, n = 1
# T3 construct: gene NUAK1
# ASK1 = tested on: T4, ASK1; conditions: concentration: 1 μM, replicates: in singlicate, n = 1
# T4 construct: gene MAP3K5
# ASK2 = tested on: T5, ASK2; conditions: concentration: 1 μM, replicates: in singlicate, n = 1
# T5 construct: gene MAP3K6
# AURKA = conditions: concentration: 1 μM, replicates: in singlicate, n = 1
# AURKB = conditions: concentration: 1 μM, replicates: in singlicate, n = 1
# AURKC = conditions: concentration: 1 μM, replicates: in singlicate; n = 1
# AXL = conditions: concentration: 1 μM, replicates: in singlicate, n = 1
# BIKE = tested on: T6, BIKE; conditions: concentration: 1 μM, replicates: in singlicate, n = 1
# T6 construct: gene BMP2K
# BLK = conditions: concentration: 1 μM, replicates: in singlicate; n = 1
# BMPR1A = conditions: concentration: 1 μM, replicates: in singlicate; n = 1
# BMPR1B = conditions: concentration: 1 μM, replicates: in singlicate, n = 1
# BMPR2 = conditions: concentration: 1 μM, replicates: in singlicate, n = 1
# BMX = conditions: concentration: 1 μM, replicates: in singlicate, n = 1
# BRAF = conditions: concentration: 1 μM, replicates: in singlicate, n = 1
# BRK = tested on: T7, BRK; conditions: concentration: 1 μM, replicates: in singlicate, n = 1
# T7 construct: gene PTK6
# 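Also: KINOMEscan kinase panel screen.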
structure (smiles),measurement,setting,value
Fc1cccc(COc2ccc(Nc3ncnc4sc(-c5ccc[nH]5)cc34)cc2Cl)c1 [GW707818],%Inh,AKT3,0%
same,%Inh,ALK,0%
same,%Inh,AMPK-alpha1,10%
same,%Inh,AMPK-alpha2,36%
same,%Inh,ANKK1,12%
same,%Inh,ARK5,6%
same,%Inh,ASK1,21%
same,%Inh,ASK2,0%
same,%Inh,AURKA,6%
same,%Inh,AURKB,0%
same,%Inh,AURKC,9%
same,%Inh,AXL,0%
same,%Inh,BIKE,24%
same,%Inh,BLK,0%
same,%Inh,BMPR1A,25%
same,%Inh,BMPR1B,0%
same,%Inh,BMPR2,1%
same,%Inh,BMX,6%
same,%Inh,BRAF,0%
same,%Inh,BRK,0%
Cl.O=S(=O)(c1cccc(F)c1)c1ccc(Nc2ncnc3cc(Br)sc23)cc1Cl [GSK306886],%Inh,AKT3,0%
same,%Inh,ALK,14%
same,%Inh,AMPK-alpha1,0%
same,%Inh,AMPK-alpha2,0%
same,%Inh,ANKK1,3%
same,%Inh,ARK5,10%
same,%Inh,ASK1,8%
same,%Inh,ASK2,0%
same,%Inh,AURKA,30%
same,%Inh,AURKB,0%
same,%Inh,AURKC,0%
same,%Inh,AXL,0%
same,%Inh,BIKE,0%
same,%Inh,BLK,10%
same,%Inh,BMPR1A,0%
same,%Inh,BMPR1B,0%
same,%Inh,BMPR2,0%
same,%Inh,BMX,15%
same,%Inh,BRAF,0%
same,%Inh,BRK,0%
COc1cc2ncnc(Nc3ccc(OCc4ccccc4Br)c(Cl)c3)c2cc1OC.Cl [GI261590],%Inh,AKT3,0%
same,%Inh,ALK,39%
same,%Inh,AMPK-alpha1,11%
same,%Inh,AMPK-alpha2,0%
same,%Inh,ANKK1,0%
same,%Inh,ARK5,3%
same,%Inh,ASK1,10%
same,%Inh,ASK2,0%
same,%Inh,AURKA,1%
same,%Inh,AURKB,35%
same,%Inh,AURKC,42%
same,%Inh,AXL,19%
same,%Inh,BIKE,5%
same,%Inh,BLK,49%
same,%Inh,BMPR1A,0%
same,%Inh,BMPR1B,0%
same,%Inh,BMPR2,15%
same,%Inh,BMX,4%
same,%Inh,BRAF,7%
same,%Inh,BRK,66%
COc1ccc(NC(=O)Nc2ccc(C)c(-c3ccc(C(=O)Nc4ccncc4)cc3)c2)cc1 [GSK1398475],%Inh,AKT3,0%
same,%Inh,ALK,18%
same,%Inh,AMPK-alpha1,0%
same,%Inh,AMPK-alpha2,0%
same,%Inh,ANKK1,10%
same,%Inh,ARK5,0%
same,%Inh,ASK1,4%
same,%Inh,ASK2,0%
same,%Inh,AURKA,4%
same,%Inh,AURKB,0%
same,%Inh,AURKC,0%
same,%Inh,AXL,0%
same,%Inh,BIKE,0%
same,%Inh,BLK,28%
same,%Inh,BMPR1A,0%
same,%Inh,BMPR1B,0%
same,%Inh,BMPR2,0%
same,%Inh,BMX,14%
same,%Inh,BRAF,0%
same,%Inh,BRK,32%
COc1ccc(-c2nc3n(c2-c2ccncc2)CCC3)cc1 [SKF-104493],%Inh,AKT3; 1 µM,19% and 0%
same,%Inh,ALK,0%
same,%Inh,AMPK-alpha1; 1 µM,11% and 9%
same,%Inh,AMPK-alpha2,0%
same,%Inh,ANKK1; 1 µM,0% and 16%
same,%Inh,ARK5; 1 µM,0% and 12%
same,%Inh,ASK1; 1 µM,0% and 2%
same,%Inh,ASK2; 1 µM,30% and 6%
same,%Inh,AURKA; 1 µM,16% and 23%
same,%Inh,AURKB; 1 µM,23% and 7%
same,%Inh,AURKC,0%
same,%Inh,AXL; 1 µM,14% and 0%
same,%Inh,BIKE; 1 µM,10% and 0%
same,%Inh,BLK,0%
same,%Inh,BMPR1A,0%
same,%Inh,BMPR1B; 1 µM,0% and 1%
same,%Inh,BMPR2; 1 µM,39% and 2%
same,%Inh,BMX; 1 µM,0% and 11%
same,%Inh,BRAF; 1 µM,23% and 0%
same,%Inh,BRK; 1 µM,2% and 0%
Fc1cccc(COc2ccc(Nc3ncnc4cc[nH]c34)cc2Cl)c1,%Inh,AKT3,0%
same,%Inh,ALK,0%
same,%Inh,AMPK-alpha1,4%
same,%Inh,AMPK-alpha2,0%
same,%Inh,ANKK1,40%
same,%Inh,ARK5,11%
same,%Inh,ASK1,11%
same,%Inh,ASK2,0%
same,%Inh,AURKA,16%
same,%Inh,AURKB,24%
same,%Inh,AURKC,8%
same,%Inh,AXL,16%
same,%Inh,BIKE,9%
same,%Inh,BLK,1%
same,%Inh,BMPR1A,21%
same,%Inh,BMPR1B,16%
same,%Inh,BMPR2,15%
same,%Inh,BMX,6%
same,%Inh,BRAF,0%
same,%Inh,BRK,11%
COc1cc2c(Nc3cccc(NC(=O)c4ccccc4)c3)ncnc2cc1OCCCN1CCOCC1 [GSK223810],%Inh,AKT3,0%
same,%Inh,ALK,21%
same,%Inh,AMPK-alpha1,18%
same,%Inh,AMPK-alpha2,12%
same,%Inh,ANKK1,16%
same,%Inh,ARK5,0%
same,%Inh,ASK1,0%
same,%Inh,ASK2,3%
same,%Inh,AURKA,25%
same,%Inh,AURKB,23%
same,%Inh,AURKC,51%
same,%Inh,AXL,42%
same,%Inh,BIKE,42%
same,%Inh,BLK,58%
same,%Inh,BMPR1A,9%
same,%Inh,BMPR1B,0%
same,%Inh,BMPR2,0%
same,%Inh,BMX,33%
same,%Inh,BRAF,34%
same,%Inh,BRK,18%
C[C@@H]1CCN(C(=O)CO)C[C@@H]1N(C)c1ncnc2[nH]ccc12,%Inh,AKT3,7%
same,%Inh,ALK,15%
same,%Inh,AMPK-alpha1,5%
same,%Inh,AMPK-alpha2,0%
same,%Inh,ANKK1,0%
same,%Inh,ARK5,0%
same,%Inh,ASK1,0%
same,%Inh,ASK2,0%
same,%Inh,AURKA,0%
same,%Inh,AURKB,0%
same,%Inh,AURKC,0%
same,%Inh,AXL,0%
same,%Inh,BIKE,19%
same,%Inh,BLK,2%
same,%Inh,BMPR1A,23%
same,%Inh,BMPR1B,0%
same,%Inh,BMPR2,0%
same,%Inh,BMX,0%
same,%Inh,BRAF,0%
same,%Inh,BRK,0%
Fc1ccc(Nc2nccc(-c3c(-c4ccc(Cl)cc4)nn4ncccc34)n2)cc1F [GW829058],%Inh,AKT3,15%
same,%Inh,ALK,43%
same,%Inh,AMPK-alpha1,17%
same,%Inh,AMPK-alpha2,0%
same,%Inh,ANKK1,10%
same,%Inh,ARK5,0%
same,%Inh,ASK1,2%
same,%Inh,ASK2,26%
same,%Inh,AURKA,32%
same,%Inh,AURKB,27%
same,%Inh,AURKC,0%
same,%Inh,AXL,1%
same,%Inh,BIKE,0%
same,%Inh,BLK,0%
same,%Inh,BMPR1A,18%
same,%Inh,BMPR1B,18%
same,%Inh,BMPR2,32%
same,%Inh,BMX,5%
same,%Inh,BRAF,37%
same,%Inh,BRK,6%
FC(F)(F)c1ccc(-c2nn3ncccc3c2-c2ccnc(Nc3cccc(C(F)(F)F)c3)n2)cc1 [GW828205],%Inh,AKT3,15%
same,%Inh,ALK,0%
same,%Inh,AMPK-alpha1,12%
same,%Inh,AMPK-alpha2,0%
same,%Inh,ANKK1,0%
same,%Inh,ARK5,6%
same,%Inh,ASK1,0%
same,%Inh,ASK2,0%
same,%Inh,AURKA,0%
same,%Inh,AURKB,14%
same,%Inh,AURKC,12%
same,%Inh,AXL,0%
same,%Inh,BIKE,1%
same,%Inh,BLK,1%
same,%Inh,BMPR1A,0%
same,%Inh,BMPR1B,0%
same,%Inh,BMPR2,0%
same,%Inh,BMX,0%
same,%Inh,BRAF,0%
same,%Inh,BRK,0%
Cn1cc(-c2ccc3c(c2)CCN3C(=O)Cc2cccc(C(F)(F)F)c2)c2c(N)ncnc21 [GSK2606414],%Inh,AKT3,53%
same,%Inh,ALK,1%
same,%Inh,AMPK-alpha1,0%
same,%Inh,AMPK-alpha2,13%
same,%Inh,ANKK1,16%
same,%Inh,ARK5,13%
same,%Inh,ASK1,0%
same,%Inh,ASK2,10%
same,%Inh,AURKA,30%
same,%Inh,AURKB,32%
same,%Inh,AURKC,29%
same,%Inh,AXL,41%
same,%Inh,BIKE,26%
same,%Inh,BLK,36%
same,%Inh,BMPR1A,0%
same,%Inh,BMPR1B,0%
same,%Inh,BMPR2,0%
same,%Inh,BMX,2%
same,%Inh,BRAF,12%
same,%Inh,BRK,3%
CC(C)(C)c1ccc(-n2cnc3c(N)ncnc32)cc1 [SKF-97263],%Inh,AKT3,0%
same,%Inh,ALK,7%
same,%Inh,AMPK-alpha1,14%
same,%Inh,AMPK-alpha2,21%
same,%Inh,ANKK1,24%
same,%Inh,ARK5,10%
same,%Inh,ASK1,1%
same,%Inh,ASK2,1%
same,%Inh,AURKA,7%
same,%Inh,AURKB,16%
same,%Inh,AURKC,16%
same,%Inh,AXL,15%
same,%Inh,BIKE,19%
same,%Inh,BLK,6%
same,%Inh,BMPR1A,0%
same,%Inh,BMPR1B,5%
same,%Inh,BMPR2,6%
same,%Inh,BMX,16%
same,%Inh,BRAF,0%
same,%Inh,BRK,6%
FC(F)(F)c1ccc(-c2cc(-c3c[nH]nc3-c3ccccn3)ccn2)cc1 [GW599550],%Inh,AKT3,0%
same,%Inh,ALK,24%
same,%Inh,AMPK-alpha1,4%
same,%Inh,AMPK-alpha2,16%
same,%Inh,ANKK1,20%
same,%Inh,ARK5,0%
same,%Inh,ASK1,5%
same,%Inh,ASK2,0%
same,%Inh,AURKA,18%
same,%Inh,AURKB,17%
same,%Inh,AURKC,14%
same,%Inh,AXL,20%
same,%Inh,BIKE,13%
same,%Inh,BLK,39%
same,%Inh,BMPR1A,0%
same,%Inh,BMPR1B,0%
same,%Inh,BMPR2,25%
same,%Inh,BMX,19%
same,%Inh,BRAF,0%
same,%Inh,BRK,8%
COc1ccc(Nc2nccc(N3CCC(NC(=O)c4cccc(NC(C)=O)c4)C3)n2)cc1 (stereo not drawn) [GSK1379732],%Inh,AKT3,23%
same,%Inh,ALK,0%
same,%Inh,AMPK-alpha1,5%
same,%Inh,AMPK-alpha2,0%
same,%Inh,ANKK1,11%
same,%Inh,ARK5,9%
same,%Inh,ASK1,0%
same,%Inh,ASK2,1%
same,%Inh,AURKA,16%
same,%Inh,AURKB,1%
same,%Inh,AURKC,1%
same,%Inh,AXL,1%
same,%Inh,BIKE,0%
same,%Inh,BLK,40%
same,%Inh,BMPR1A,0%
same,%Inh,BMPR1B,0%
same,%Inh,BMPR2,9%
same,%Inh,BMX,16%
same,%Inh,BRAF,0%
same,%Inh,BRK,0%
Nc1n[nH]c2nnc(-c3ccccc3)cc12 [SB-517389],%Inh,AKT3,0%
same,%Inh,ALK,29%
same,%Inh,AMPK-alpha1,0%
same,%Inh,AMPK-alpha2,16%
same,%Inh,ANKK1,0%
same,%Inh,ARK5,1%
same,%Inh,ASK1,61%
same,%Inh,ASK2,0%
same,%Inh,AURKA,13%
same,%Inh,AURKB,32%
same,%Inh,AURKC,0%
same,%Inh,AXL,0%
same,%Inh,BIKE,0%
same,%Inh,BLK,0%
same,%Inh,BMPR1A,4%
same,%Inh,BMPR1B,0%
same,%Inh,BMPR2,0%
same,%Inh,BMX,0%
same,%Inh,BRAF,0%
same,%Inh,BRK,20%
